The list is not random: actives were taken first. Their share in the collection is about 17%.
ATXN viability – viability counter-screen for ATXN expression inhibitors; S2 cells (HEK-293 line with an ATXN2-luciferase reporter) viability, CellTiter-Fluor protease fluorescence, 24 h; Potency, µM (doses to about 56.7 µM), most hits filed as cytotoxic; 400,000 tested, 0.49% active; AID 651635; also: nearly all actives have a fitted effect of over 40% in size
HepG2 viability – counter-screen for TGF-b inhibitors: cytotoxicity in HepG2 cells | HepG2 CAGA-GFP viability, ATP luminescence, 18 h | AID 588856 | 410,000 tested, 0.76% active | Potency, µM (top dose mostly 46.1 µM), usual class: cytotoxic
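CellTiter-Glo luminescence gave cytotoxicity after 18 hours at 37 degrees C. The cells were HepG2 CAGA-GFP in 1% FBS DMEM, stimulated with 500 pg/mL TGF-beta after compound addition. %Activity was normalised to no-cell wells (complete cell-killing) and DMSO (no toxicity), and curves were fitted and classified.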
TGFb inhibitor – inhibitors of TGF-b signaling | HepG2 CAGA-GFP TGF-b/SMAD3 reporter, GFP fluorescence, 18 h; TGF-beta stimulated, 500 pg/mL final | AID 588855 | 410,000 tested, 1.2% active | Potency, µM (doses to about 46.1 µM), usual class: inhibitors; also: nearly all actives have a fitted effect of over 65% in size
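Cell-based qHTS in HEPG2 carrying a CAGA-GFP Smad reporter; compounds added before 500 pg/mL final TGF-beta, 18 h incubation at 37 degrees C, GFP fluorescence quantified per cell by imaging cytometry.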
ATXN2 expr inh – inhibitors of ATXN2 expression; HEK-293 ATXN2-luciferase reporter, luminescence, 24 h; AID 1745845; 360,000 tested, 0.72% active; Potency, µM (series often up to 57 µM), actives largely listed as inhibitors; also: nearly all actives have a fitted effect of over 55% in size
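ATXN2-luciferase reporter cells (luciferase flanked by upstream and downstream ATXN2 gene portions) were treated 24 h at 37 °C with compounds at up to 57 uM. SteadyGlo luminescence gave expression; GF-AFC fluorescence gave viability.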
TDP1 cell CPT – DT40-hTDP1 cell growth loss with CPT. chicken DT40 Tdp1-/-;hTDP1 cells + 20 nM CPT, ATP luminescence, 48 h. AID 686979. 420,000 tested, 12% active. Potency, µM (top dose mostly 46.2 µM), hits mostly inhibitors; also: nearly all actives have a fitted effect of over 55% in size
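Cell growth measured by CellTiter-Glo luminescence after a minimum 48 h, 37 C compound exposure with 20 nM CPT in Tdp1-knockout DT40 cells stably expressing hTDP1, seeded 400/well; qHTS titration format.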
DT40 TDP1 no CPT – qHTS for Inhibitors of human tyrosyl-DNA phosphodiesterase 1 (TDP1): qHTS in cells in absence of CPT. DT40 Tdp1-/- hTDP1 cells, no CPT, ATP luminescence, 48 h. Potency, µM (highest dose often 46.2 µM), most hits filed as inhibitors. 420,000 tested, 15% active. AID 686978, 2013; also: nearly all actives have a fitted effect of over 55% in size
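Luminescent ATP content (CellTiter-Glo) served as the growth readout. Knockout chicken DT40 cells expressing human TDP1 were exposed to compounds without camptothecin for a minimum 48 hr at 37 °C.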
Hits are given with their value; [ ] = another dose, or the depositor's remark. Calls follow the shape of the dose curve; as a rule, active = well fitted curve in the direction sought with a large enough effect; inconclusive = small, poorly fitted or top-dose-only effect, or another doubt; inactive = no such curve, though single readings can be large; an effect the other way counts as inactive or inconclusive.

`Cc1ccc(NC(=O)COC(=O)C2(CC(=O)NC(C)(C)C)CCCC2)cc1C` gave ATXN viability inconclusive, HepG2 viability inactive, TGFb inhibitor inactive, ATXN2 expr inh inactive, TDP1 cell CPT inconclusive and DT40 TDP1 no CPT inconclusive.
For CNc1ncnc2c1ncn2[C@H]1CN(Cc2ccc3c(c2)OCO3)C[C@@H](CO)O1 the results were ATXN viability inactive, HepG2 viability inactive, TGFb inhibitor inactive, ATXN2 expr inh inactive, TDP1 cell CPT 11.6µM and DT40 TDP1 no CPT inconclusive.
Screening Cc1nc2ccccc2n1CCc1nc2c3ccccc3nc(SCC(=O)Nc3ccc(Br)cc3F)n2n1 returned ATXN viability inactive, HepG2 viability inactive, TGFb inhibitor inactive, ATXN2 expr inh inactive, TDP1 cell CPT inconclusive and DT40 TDP1 no CPT inconclusive.
`CCCc1ccc2ccc3ccccc3c2n1` gave ATXN viability inactive, HepG2 viability inactive, TGFb inhibitor inactive, ATXN2 expr inh inactive, TDP1 cell CPT inconclusive and DT40 TDP1 no CPT inactive.
`COCCn1c(=NC(=O)CCS(=O)(=O)c2ccccc2)sc2cc(C(=O)OC)ccc21` gave ATXN viability inactive, HepG2 viability inactive, TGFb inhibitor inactive, ATXN2 expr inh inactive, TDP1 cell CPT inactive and DT40 TDP1 no CPT inactive.
`CCc1cccc(NC(=O)Cn2c(C(=O)OC)cc3sc(Cl)cc32)c1` gave ATXN viability inactive, HepG2 viability inactive, TGFb inhibitor inactive, ATXN2 expr inh inactive, TDP1 cell CPT inconclusive and DT40 TDP1 no CPT inconclusive.
`c1ccc(-c2nc3c(ccc4ccccc43)[nH]2)nc1` gave ATXN viability inactive, HepG2 viability inactive, TGFb inhibitor inconclusive, ATXN2 expr inh inactive, TDP1 cell CPT inconclusive and DT40 TDP1 no CPT 23µM.
For CN(C)c1ccc(CN(C)C2CCCCC2)cc1 the results were ATXN viability inactive, HepG2 viability inactive, TGFb inhibitor inactive, ATXN2 expr inh inactive, TDP1 cell CPT inactive and DT40 TDP1 no CPT inactive.
Screening COCCCNC(=O)CCCN1C(=O)CCn2nc(-c3cn(C)c4ccccc34)cc21 returned ATXN viability inactive, HepG2 viability inactive, TGFb inhibitor inactive, ATXN2 expr inh inactive, TDP1 cell CPT inactive and DT40 TDP1 no CPT inactive.
CCn1c(=O)c(C(=O)NCCc2ccc(OC)c(OC)c2)c(O)c2ccccc21 was read as ATXN viability inactive, HepG2 viability inactive, TGFb inhibitor inconclusive, TDP1 cell CPT 16.4µM and DT40 TDP1 no CPT 20.6µM.
For COc1ccc(OCCNC(=S)Nc2cccc3ccccc23)cc1 the results were ATXN viability inactive, HepG2 viability inactive, TGFb inhibitor inconclusive, ATXN2 expr inh inactive, TDP1 cell CPT inactive and DT40 TDP1 no CPT 23.1µM.
Cc1cc(Nc2cccc(C(F)(F)F)c2)nc2ccc(NC(=O)c3cccc(Cl)c3)cc12 was read as ATXN viability inactive, HepG2 viability 13µM, TGFb inhibitor inconclusive, ATXN2 expr inh inconclusive, TDP1 cell CPT 13µM and DT40 TDP1 no CPT 6.5µM.
For COC(=O)[C@@]12C[C@@H](CC(=O)NCc3cccc(C(F)(F)F)c3)C(=O)N(CCc3ccc(OC)c(OC)c3)C1=CCC(C)(C)C2 the results were TDP1 cell CPT 9.2µM and DT40 TDP1 no CPT 12µM.
For CCOc1cc(/C=C(\C#N)C(=O)NCc2cccnc2)ccc1O the results were ATXN viability inconclusive, HepG2 viability inactive, TGFb inhibitor inactive, TDP1 cell CPT inactive and DT40 TDP1 no CPT inactive.
For COc1ccc(/C=N/Nc2cc(C)nc(-n3nc(C)cc3C)n2)c(OC)c1 the results were ATXN viability inconclusive, HepG2 viability inactive, TGFb inhibitor inconclusive, ATXN2 expr inh 16µM, TDP1 cell CPT 1.5µM and DT40 TDP1 no CPT 1.6µM.
`COc1ccc(NC(=O)C2c3ccccc3OCC(=O)N2CCc2ccccc2)cc1` (stereo unspecified) gave ATXN viability inactive, ATXN2 expr inh inactive, TDP1 cell CPT inactive and DT40 TDP1 no CPT inactive.
For CCCCOc1cccc(/C=N/NC(=O)c2csc(C)c2C)c1 the results were ATXN viability inactive, HepG2 viability inactive, TGFb inhibitor inactive, ATXN2 expr inh inactive, TDP1 cell CPT inconclusive and DT40 TDP1 no CPT 23µM.
For COc1ccccc1NC(=O)Nc1nc(C(N)CC(C)C)cs1 (stereo unspecified) the results were ATXN viability inconclusive, HepG2 viability inactive, TGFb inhibitor inconclusive, ATXN2 expr inh inconclusive, TDP1 cell CPT 2.59µM and DT40 TDP1 no CPT 0.259µM.
`O=C(c1ccc(-c2ccc([N+](=O)[O-])cc2)o1)N1CCCC(C(F)(F)F)C1` (stereo unspecified) gave ATXN viability inactive, HepG2 viability inactive, TGFb inhibitor inactive, ATXN2 expr inh inactive, TDP1 cell CPT inconclusive and DT40 TDP1 no CPT inconclusive.
`CC(c1cccs1)N(C(=O)Nc1ccccc1)C1CCCCC1` (stereo unspecified) gave ATXN viability inactive, HepG2 viability inactive, TGFb inhibitor inactive, ATXN2 expr inh inactive, TDP1 cell CPT 16µM and DT40 TDP1 no CPT 14µM.
`O=c1c(O)c(-c2cccs2)oc2ccccc12` gave HepG2 viability inactive, TGFb inhibitor inactive, ATXN2 expr inh inactive, TDP1 cell CPT inconclusive and DT40 TDP1 no CPT inconclusive.
CC1(C)SC(=S)N(/N=C/c2ccccc2O)C1N(O)C(=O)Nc1ccccc1 (stereo unspecified) was read as ATXN viability inactive, HepG2 viability inactive, TGFb inhibitor inconclusive, ATXN2 expr inh inactive, TDP1 cell CPT 12µM and DT40 TDP1 no CPT 16µM.
For CN(C(=O)c1cccc(NC(=O)Cc2ccc(NC(=O)C3CCN(C(=O)c4ccccc4)CC3)cc2)c1)C1CCCC1 the results were ATXN viability inactive, HepG2 viability inactive, TGFb inhibitor inactive, ATXN2 expr inh inactive, TDP1 cell CPT inconclusive and DT40 TDP1 no CPT inconclusive.
Cc1ccc(S(=O)(=O)N2C[C@H]3n4c(=O)ccc(=O)n4C[C@H](OC(=O)NCc4ccco4)[C@@]3(O)C2)cc1 was read as ATXN viability inactive, HepG2 viability inactive, TGFb inhibitor inactive, ATXN2 expr inh inactive, TDP1 cell CPT inconclusive and DT40 TDP1 no CPT inconclusive.
Screening CCOC(=O)c1cc2c(ccn2C)n1CC(=O)N(Cc1ccccc1)c1ccccc1 returned ATXN viability inconclusive, HepG2 viability inactive, TGFb inhibitor inconclusive, ATXN2 expr inh inactive, TDP1 cell CPT 23.1µM and DT40 TDP1 no CPT inconclusive.
